TROY NFkB inh = blocks TROY-dependent signaling in reporter cells | Q293 LMP1-TROYcd NF-kB luciferase reporter, 4 h | inhibition, % at 10 µM | 360,000 compounds, 0.98% hits;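 active = compounds whose plate-normalised and pattern-corrected inhibition of the luciferase reporter signal at the single screening dose is 50% or more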
HSF1 activator = increases HSF-1 driven luciferase reporter signal; 300,000 compounds, 1.7% hits; NIH3T3-HGL HSF-1 luciferase reporter, MG132, 8 h; 100% = twice DMSO control signal; AID 504408; activation, % at 9 µM;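 active = mean replicate activation of at least 50% with a set share of replicates each reaching 50%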
HSF1 inh = HSF1 inhibition | NIH3T3-HGL HSE-luciferase, MG132-induced, luminescence 8 h; active compounds read low | activity change, negative = inhibition, % at 7.5 µM (by protocol) | 300,000 compounds, 0.77% hits;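 active = more than half of replicate wells show activity change below -50%, luminescence cut by over half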;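 also: luciferase reports HSF-1 transcriptional activity via heat shock element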
TWEAK-Fn14 inh = blocks TWEAK-Fn14 interaction in a reporter cell assay; TWEAK-stimulated Fn14 reporter cells, luciferase luminescence, 8 h; 360,000 compounds, 2% hits; inhibition, % at 10 µM; in the data active = inhibition above about 50%
HSP90 inh = blocks HSP90-mediated luciferase refolding in reticulocyte lysate | 290,000 compounds, 0.91% hits | inhibition, % at 5.6 µM | Rabbit reticulocyte lysate, luciferase refolding luminescence, 3 h | AID 1789;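 active = inhibition above the screen-wide mean plus 3 SD, computed separately per campaign, cut at about 16% in these data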;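 also: inhibitors lower the luminescence because luciferase stays unfolded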
EBV LMP1 NFkB = Epstein-Barr LMP1 NF-kappaB reporter inhibition | 350,000 compounds, 0.69% hits | inhibition, % at 12.5 µM | LMP1-induced NF-kappaB luciferase reporter cells, luminescence | AID 504558; in the data active = inhibition above about 41%
Large screens that a line does not name were inactive. A selection: hits, their analogues and other compounds. The true share with any hit is near 4.7%.

Cc1ccc(C)c(N2N=C(C(=O)OCc3nnc(-c4ccccc4Br)o3)CCC2=O)c1	none (no result: HSF1 activator, HSF1 inh, HSP90 inh)
O=C(O)c1ccccc1COc1ccccc1Cl	HSF1 inh -56
O=C(Oc1cccc([N+](=O)[O-])c1)c1cc(-c2ccccc2)nc2ccccc12	HSF1 activator 75
COc1ccc(NC(=S)Nc2ccc(Oc3ccccc3)cc2)cc1	HSF1 inh -65
Cc1cc(Cl)ccc1-c1cc2nc(NCCCN(C)C)n(C)c(=O)c2s1	none (no result: HSF1 activator, HSF1 inh, HSP90 inh, EBV LMP1 NFkB)
O=C(CSc1nc2ccccc2[nH]1)Nc1ccc(F)c(F)c1	HSF1 inh -61
CCN(CC)C(=O)C1=C(C)N(CCCOC)C(=O)C(CC(=O)NCCc2ccccn2)C1 (stereo not given)	none (no result: HSF1 activator, HSF1 inh, HSP90 inh)
CC1(C(=O)NS(=O)(=O)c2cccc(F)c2)CCN1C(=O)CC1CCCCC1 (stereo not given)	none (no result: HSF1 activator, HSF1 inh, HSP90 inh, EBV LMP1 NFkB)
CCOc1ccc(C2=C(C=C(C#N)C#N)C(c3ccccc3)c3ccccc3O2)cc1 (stereo not given)	none
CC1(C)SC(=S)N(NC(=O)Nc2cccc3ccccc23)C1N(O)C(=O)Nc1ccccc1 (stereo not given)	TROY NFkB inh 55
O=C(CSc1ncnc2ccccc12)c1cccs1	HSF1 activator 60
Nc1ccc2nc(CCc3ccccc3)[nH]c2c1	EBV LMP1 NFkB 59
CCNc1nc(NC(C)CC)nc(Oc2ccc(=O)[nH]n2)n1 (stereo not given)	TWEAK-Fn14 inh 87
Nc1ccc(OC(=O)Nc2ccc(O)cc2)cc1	TWEAK-Fn14 inh 66
CCCCN1C(=O)CC2CCOC21C (stereo not given)	none (no result: HSF1 activator, HSF1 inh, HSP90 inh)
Cc1cccc2cc(C(c3nnnn3C(C)(C)C)N(Cc3ccco3)CC3CCCO3)c(=O)[nH]c12 (stereo not given)	none
O=C1C(=O)c2ccc(-c3ccccc3)cc2-c2ccccc21	TROY NFkB inh 83, HSF1 inh -95, TWEAK-Fn14 inh 107, EBV LMP1 NFkB 91
C/C(CC(=O)Nc1ccc(N(C)C)cc1)=N\NC(=O)c1ccncc1	none
CCCNC(=O)c1cccc(Br)c1	none
N#CC1=C2N=C(N)c3ccccc3N2C2=C(C(=O)CCC2)C1c1ccc(F)cc1 (stereo not given)	none
CCN(c1ccccc1)S(=O)(=O)c1ccc(Cl)c(NC(=O)CSc2nncs2)c1	none
COc1ccc2[nH]c3c(N4CCc5ccccc5C4)ncnc3c2c1	TROY NFkB inh 69, HSF1 activator 64, TWEAK-Fn14 inh 92
CN(CCc1ccccc1)C(CCc1ccccc1)C(=O)Nc1ccc2c(c1)OCCO2 (stereo not given)	none (no result: HSF1 activator, HSF1 inh, HSP90 inh, EBV LMP1 NFkB)
Cc1ccc(SCc2nc(-c3ccccn3)no2)cc1	none
Cc1ccc(NC(=O)Nc2nnc([C@H]3C[C@H](O)[C@@H](CO)O3)s2)cc1	none (no result: HSF1 activator, HSF1 inh, HSP90 inh, EBV LMP1 NFkB)
c1csc(-c2nnc(-c3ccc(N4CCOCC4)cc3)o2)c1	TWEAK-Fn14 inh 59
C[C@@H]1CN([C@H](C)CO)C(=O)CCCn2cc(nn2)CO[C@H]1CN(C)C(=O)Nc1ccnc(N2CCOCC2)c1	none (no result: HSF1 activator, HSF1 inh, HSP90 inh)
CCN(CC)c1ccc2cc(C=O)c(=O)oc2c1	none
C[C@@H]1CN([C@@H](C)CO)C(=O)CCCn2cc(nn2)CO[C@H]1CN(C)C(=O)c1cc(-c2ccccc2)on1	none (no result: HSF1 activator, HSF1 inh, HSP90 inh)
CC(=O)Oc1ccc(-c2ccc(C(=O)NCCc3ccc(S(N)(=O)=O)cc3)cc2)cc1	none
O=C1N/C(=C\c2ccccc2)c2ccccc21	none
Cc1ncc([N+](=O)[O-])n1CC(=O)NCc1ccccc1	none
O=C1/C(=N\S(=O)(=O)c2cccs2)C([n+]2ccccc2)=C([O-])c2ccccc21	TROY NFkB inh 83
COc1ccccc1-n1c(-c2ccccc2)c[nH]c1=S	none
OC(CN1c2ccccc2Sc2ccccc21)Cn1nnc2ccccc21 (stereo not given)	HSF1 activator 63
CCOC(=O)c1c(NC(=O)CSc2nnc(C)c(=O)[nH]2)sc(C)c1C	none (no result: TROY NFkB inh, TWEAK-Fn14 inh, EBV LMP1 NFkB)
Cc1ccn2cc(C(=O)Nc3ccc4c(c3)OCCO4)nc2c1	TWEAK-Fn14 inh 62
Cc1cc(C)cc(OCC(=O)Nc2nc(-c3cccnc3)cs2)c1	HSF1 inh -59
OC(Cc1cccc(C=NN2CCOCC2)n1)(C(F)(F)F)C(F)(F)F	none (no result: HSF1 activator, HSF1 inh, HSP90 inh)
COC(=O)/C(=C\Nc1ccccc1N)c1ncc(C(F)(F)F)cc1Cl	HSF1 activator 138
O=C(O)c1ccc(N=Nc2c(O)[nH]c3ccccc23)cc1	TWEAK-Fn14 inh 89.7, HSP90 inh 41.2
O=C(O)CSc1nnc(-c2ccco2)o1	none
Cc1nc(-c2ccccc2)cn(O)c1=O	TWEAK-Fn14 inh 64.5
O=C(NC1CCCN(Cc2ccc(Cl)cc2)C1)c1c(F)cccc1F (stereo not given)	none
CCOC(=O)c1ccc(NC(=O)Oc2ccccc2)cc1	HSF1 inh -51
COc1ccccc1C(=O)Nc1nc2cc3c(cc2s1)OCCO3	none
COC(=O)[C@H]1C[C@H](OC(=O)NCc2ccccc2F)[C@@]2(O)CN(S(=O)(=O)c3ccc(C)cc3)CC2[C@H]1C(=O)OC (stereo not given in full)	none (no result: HSF1 activator, HSF1 inh, HSP90 inh)
CC(=O)NC(c1ccc(Cl)cc1)c1ccc2cccnc2c1O (stereo not given)	EBV LMP1 NFkB 63 (no result: HSF1 activator, HSF1 inh, HSP90 inh)
CCOC(=O)c1ccc(NC(=O)NS(=O)(=O)c2ccc(C)cc2)cc1	HSF1 inh -58
NC(=S)NN=Cc1nccc2ccccc12	TWEAK-Fn14 inh 77, EBV LMP1 NFkB 82 (no result: HSF1 activator, HSF1 inh, HSP90 inh)
COc1ccc2cc(CN(CC3CCCO3)C(=O)Nc3ccccc3OC)c(=O)[nH]c2c1 (stereo not given)	EBV LMP1 NFkB 49
O=C(CNC(=O)c1cccs1)OCC(=O)c1ccccc1	none
CCC(C)[C@H](N)C(=O)N[C@H]1CCC2C3CC=C4C[C@@H](O)CC[C@]4(C)C3CC[C@@]21C (stereo not given in full)	none (no result: HSF1 activator, HSF1 inh, HSP90 inh)
C#CCN(C[C@@H]1[C@@H](OC(=O)NC2CCCC2)[C@@H](OC(=O)NC2CCCC2)Cn2c(=O)ccc(=O)n21)S(=O)(=O)c1ccc(C)cc1	TWEAK-Fn14 inh 72 (no result: HSF1 activator, HSF1 inh, HSP90 inh)
CC(C)[C@H](N[C@@H](C)c1ccccc1)c1c(O)ccc2ccccc12	EBV LMP1 NFkB 66
O=C(NC1CCCC1)C(c1ccncc1)N(CCCN1CCOCC1)C(=O)c1ccc(-c2ccccc2)[nH]1 (stereo not given)	none
Clc1cccc(Cc2c(-c3ccco3)nc3ccc(Br)cn23)c1	none (no result: HSF1 activator, HSF1 inh, HSP90 inh, EBV LMP1 NFkB)
Cc1ccc(NC(=O)COC(=O)c2c(-c3ccccc3)noc2C)cc1	none (no result: HSF1 activator, HSF1 inh, HSP90 inh)
OC1(c2cccc(C(F)(F)F)c2)CCN(c2ncnc3c2[nH]c2ccc(F)cc23)CC1	TROY NFkB inh 77, TWEAK-Fn14 inh 98, EBV LMP1 NFkB 44 (no result: HSF1 activator, HSF1 inh)
COc1cc(/C=N/NC(=O)C(=O)/C=C2\NC3(CCCC3)Cc3ccccc32)ccc1O	none
CC(C)N(Cc1cc2ccccc2[nH]c1=O)C(=O)c1cccc([N+](=O)[O-])c1	none
COc1ccc(/C=C/C(=O)Nc2ccc(OC)nc2)cc1	none
CCN(CC)c1ccc(NC(=O)c2ccco2)cc1	none

Assay outcomes as filed in PubChem BioAssay.
